# Assay results from paper PMC7862700, “An all-to-all approach to the identification of sequence-specific readers for epigenetic DNA modifications on cytosine”.
# Tests used:
# Assay in all cases: DAPPL (digital affinity profiling via proximity ligation, sequencing); 10 mM Tris-HCl pH 7.5, 50 mM NaCl, 1 mM DTT, 4% glycerol, room temperature, 30 min; GST-TFs on glutathione beads, 16-mer random dsDNA library, 0.1% formaldehyde crosslink after washing; high values mean tight binding
# FEV = molecular target: T1, FEV (Homo sapiens, UniProt Q99581 1-238); settings: protein: recombinant; tags: N-terminal GST; dsDNA, one strand shown
# T1 sequence: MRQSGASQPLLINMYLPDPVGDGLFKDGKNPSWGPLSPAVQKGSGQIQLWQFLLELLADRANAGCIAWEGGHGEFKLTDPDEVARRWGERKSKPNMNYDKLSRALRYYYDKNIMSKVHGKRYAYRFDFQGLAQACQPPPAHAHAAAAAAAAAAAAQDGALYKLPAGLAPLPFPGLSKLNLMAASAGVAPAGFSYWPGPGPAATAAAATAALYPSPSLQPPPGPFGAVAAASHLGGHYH
# In short: (§1)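 Binding signal is each hexamer's read frequency for a factor divided by its frequency in the tag-only sample. The factors were GST-fused human transcription factors from yeast, captured on glutathione beads, DNA-barcoded and pooled with that sample. Pools were incubated with 200 nmole of a random double-stranded 16-mer DNA library in Tris/NaCl/DTT/glycerol buffer at room temperature for 30 min, then washed, crosslinked with 0.1% formaldehyde, proximity-ligated with BsaI/T4 ligase (1 h, 37 °C), PCR-amplified and sequenced on an Illumina NextSeq500.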
# ETV5 = ETV5 (Homo sapiens, UniProt P41161 1-510); settings: protein: recombinant; tags: N-terminal GST; dsDNA, one strand shown
# In short: as §1
# HSF1 = HSF1 (Homo sapiens, UniProt Q00613 1-529); settings: protein: recombinant; tags: N-terminal GST; chain copies: 3; dsDNA, one strand shown
# In short: as §1
# SPIC = molecular target: T2, SPIC (Homo sapiens, UniProt Q8N5J4 1-248); settings: protein: recombinant; tags: N-terminal GST; dsDNA, one strand shown
# T2 sequence: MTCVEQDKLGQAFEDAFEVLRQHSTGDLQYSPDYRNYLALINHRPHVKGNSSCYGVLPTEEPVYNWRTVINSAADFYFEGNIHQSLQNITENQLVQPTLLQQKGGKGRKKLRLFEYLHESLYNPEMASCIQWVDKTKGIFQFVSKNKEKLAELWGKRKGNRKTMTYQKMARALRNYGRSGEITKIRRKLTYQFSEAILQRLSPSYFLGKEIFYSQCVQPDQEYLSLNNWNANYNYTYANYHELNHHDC
# In short: as §1
# ELF4 = ELF4 (Homo sapiens, UniProt Q99607 1-663); settings: protein: recombinant; tags: N-terminal GST; dsDNA, one strand shown
# In short: as §1
# ELK4 = molecular target: T3, ELK4 (Homo sapiens, UniProt P28324-2 1-405); settings: protein: recombinant; tags: N-terminal GST; dsDNA, one strand shown
# T3 sequence: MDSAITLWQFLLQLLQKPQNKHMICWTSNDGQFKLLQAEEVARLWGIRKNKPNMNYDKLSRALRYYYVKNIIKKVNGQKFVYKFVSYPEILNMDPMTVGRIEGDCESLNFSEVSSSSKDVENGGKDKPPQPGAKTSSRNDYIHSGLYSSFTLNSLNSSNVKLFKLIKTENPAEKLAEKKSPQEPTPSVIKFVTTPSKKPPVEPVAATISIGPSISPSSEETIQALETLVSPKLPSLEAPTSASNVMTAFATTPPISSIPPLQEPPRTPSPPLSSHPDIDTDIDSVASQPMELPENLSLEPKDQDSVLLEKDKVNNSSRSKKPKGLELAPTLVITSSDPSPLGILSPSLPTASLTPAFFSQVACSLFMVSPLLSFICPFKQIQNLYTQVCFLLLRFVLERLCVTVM
# In short: as §1
# ETV2 = molecular target: T4, ETV2 (Homo sapiens, UniProt O00321 1-342); settings: protein: recombinant; tags: N-terminal GST; dsDNA, one strand shown
# T4 sequence: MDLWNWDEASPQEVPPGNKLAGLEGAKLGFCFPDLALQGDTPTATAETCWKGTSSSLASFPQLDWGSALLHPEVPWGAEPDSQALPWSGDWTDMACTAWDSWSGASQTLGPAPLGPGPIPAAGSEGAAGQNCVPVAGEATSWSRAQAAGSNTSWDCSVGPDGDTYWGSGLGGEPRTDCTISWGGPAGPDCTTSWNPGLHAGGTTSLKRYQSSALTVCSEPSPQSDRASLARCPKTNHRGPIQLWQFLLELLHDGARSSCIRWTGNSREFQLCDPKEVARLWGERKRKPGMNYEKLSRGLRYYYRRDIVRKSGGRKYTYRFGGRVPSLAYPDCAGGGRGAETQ
# In short: as §1
# ELF3 = molecular target: T5, ELF3 (Homo sapiens, UniProt P78545 1-371); settings: protein: recombinant; tags: N-terminal GST; dsDNA, one strand shown
# T5 sequence: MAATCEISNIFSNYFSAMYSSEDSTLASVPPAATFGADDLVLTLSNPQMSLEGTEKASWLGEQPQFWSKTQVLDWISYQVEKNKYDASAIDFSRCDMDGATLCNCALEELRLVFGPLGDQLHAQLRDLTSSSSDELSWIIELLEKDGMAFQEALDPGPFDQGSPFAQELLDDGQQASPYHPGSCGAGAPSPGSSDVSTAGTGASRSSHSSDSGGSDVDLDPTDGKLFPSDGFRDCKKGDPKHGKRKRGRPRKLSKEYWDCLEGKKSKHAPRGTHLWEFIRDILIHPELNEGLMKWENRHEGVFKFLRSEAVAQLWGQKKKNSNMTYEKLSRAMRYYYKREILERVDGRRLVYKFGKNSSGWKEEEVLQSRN
# In short: as §1
# CRX = CRX (Homo sapiens, UniProt O43186 1-299); settings: protein: recombinant; tags: N-terminal GST; dsDNA, one strand shown
# In short: as §1
# ETV1 = ETV1 (Homo sapiens, UniProt P50549 1-477); settings: protein: recombinant; tags: N-terminal GST; dsDNA, one strand shown
# In short: as §1
# Sequence of ETV5 (P41161 whole entry): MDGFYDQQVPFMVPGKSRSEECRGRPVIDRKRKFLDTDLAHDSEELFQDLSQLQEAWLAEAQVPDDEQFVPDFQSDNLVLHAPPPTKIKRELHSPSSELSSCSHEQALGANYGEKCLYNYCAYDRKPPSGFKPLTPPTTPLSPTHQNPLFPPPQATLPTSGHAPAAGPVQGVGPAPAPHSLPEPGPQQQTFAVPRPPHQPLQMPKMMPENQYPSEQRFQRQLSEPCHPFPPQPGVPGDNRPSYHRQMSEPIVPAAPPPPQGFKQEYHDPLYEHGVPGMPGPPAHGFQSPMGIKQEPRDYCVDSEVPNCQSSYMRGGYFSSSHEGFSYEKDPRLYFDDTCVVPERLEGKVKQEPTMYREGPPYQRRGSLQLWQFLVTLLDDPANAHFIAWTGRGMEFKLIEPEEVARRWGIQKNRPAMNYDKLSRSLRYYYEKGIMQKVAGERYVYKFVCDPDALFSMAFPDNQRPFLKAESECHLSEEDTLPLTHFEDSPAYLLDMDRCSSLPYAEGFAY
# Sequence of ETV1 (P50549 whole entry): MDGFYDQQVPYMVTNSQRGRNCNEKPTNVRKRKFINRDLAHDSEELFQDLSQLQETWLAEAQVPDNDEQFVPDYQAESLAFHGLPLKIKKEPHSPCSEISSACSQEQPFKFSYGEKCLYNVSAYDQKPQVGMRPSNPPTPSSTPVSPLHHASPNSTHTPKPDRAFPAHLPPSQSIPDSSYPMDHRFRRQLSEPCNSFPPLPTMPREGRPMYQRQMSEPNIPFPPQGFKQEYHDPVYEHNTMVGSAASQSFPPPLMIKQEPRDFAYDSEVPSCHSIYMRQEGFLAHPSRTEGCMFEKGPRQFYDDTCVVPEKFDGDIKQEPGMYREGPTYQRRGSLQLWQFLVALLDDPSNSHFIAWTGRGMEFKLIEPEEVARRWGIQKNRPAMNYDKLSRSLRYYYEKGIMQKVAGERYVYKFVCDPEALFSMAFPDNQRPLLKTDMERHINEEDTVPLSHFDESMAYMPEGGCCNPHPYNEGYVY
# Sequence of ELF4 (Q99607 whole entry): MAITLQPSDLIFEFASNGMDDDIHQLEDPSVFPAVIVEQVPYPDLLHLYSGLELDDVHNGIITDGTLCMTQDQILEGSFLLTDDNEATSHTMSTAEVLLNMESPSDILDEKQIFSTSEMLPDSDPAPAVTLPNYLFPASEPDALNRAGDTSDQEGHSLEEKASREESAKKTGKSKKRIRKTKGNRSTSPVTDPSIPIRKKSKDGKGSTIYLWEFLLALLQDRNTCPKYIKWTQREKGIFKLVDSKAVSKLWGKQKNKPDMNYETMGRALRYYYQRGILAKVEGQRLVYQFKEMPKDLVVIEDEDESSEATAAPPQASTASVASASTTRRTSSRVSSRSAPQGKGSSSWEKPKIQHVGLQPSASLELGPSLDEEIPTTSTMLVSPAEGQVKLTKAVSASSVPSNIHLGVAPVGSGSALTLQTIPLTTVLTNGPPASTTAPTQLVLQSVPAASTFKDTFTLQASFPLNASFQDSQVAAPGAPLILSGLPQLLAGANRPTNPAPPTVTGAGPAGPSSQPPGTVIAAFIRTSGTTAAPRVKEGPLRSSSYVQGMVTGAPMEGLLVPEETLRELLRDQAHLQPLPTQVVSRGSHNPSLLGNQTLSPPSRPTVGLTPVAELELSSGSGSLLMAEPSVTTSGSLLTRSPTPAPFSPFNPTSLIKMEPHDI
# Sequence of CRX (O43186 whole entry): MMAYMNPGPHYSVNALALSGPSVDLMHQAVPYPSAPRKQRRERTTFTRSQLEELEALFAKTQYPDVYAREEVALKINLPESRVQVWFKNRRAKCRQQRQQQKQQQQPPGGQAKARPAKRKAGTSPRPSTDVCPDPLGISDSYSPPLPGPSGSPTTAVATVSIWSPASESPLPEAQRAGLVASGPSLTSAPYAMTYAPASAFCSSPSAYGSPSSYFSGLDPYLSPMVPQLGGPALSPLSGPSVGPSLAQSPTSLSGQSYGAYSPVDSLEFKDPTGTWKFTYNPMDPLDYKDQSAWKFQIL
# Sequence of HSF1 (Q00613 whole entry): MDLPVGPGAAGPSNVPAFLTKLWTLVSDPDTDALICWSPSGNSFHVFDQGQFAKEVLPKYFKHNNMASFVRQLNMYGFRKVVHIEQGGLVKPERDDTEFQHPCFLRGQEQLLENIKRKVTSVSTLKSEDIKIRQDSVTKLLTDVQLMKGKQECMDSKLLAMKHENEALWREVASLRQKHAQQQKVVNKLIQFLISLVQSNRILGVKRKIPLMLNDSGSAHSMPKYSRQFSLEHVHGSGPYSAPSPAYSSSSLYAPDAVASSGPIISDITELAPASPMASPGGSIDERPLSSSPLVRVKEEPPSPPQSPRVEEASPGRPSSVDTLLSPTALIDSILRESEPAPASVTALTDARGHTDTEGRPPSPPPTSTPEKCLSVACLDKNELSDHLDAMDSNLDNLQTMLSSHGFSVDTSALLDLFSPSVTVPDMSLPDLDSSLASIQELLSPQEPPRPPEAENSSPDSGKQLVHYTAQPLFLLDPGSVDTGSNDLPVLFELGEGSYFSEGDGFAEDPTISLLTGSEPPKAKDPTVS
sequence,measurement,setting,value
TACACA,binding signal,FEV,"1.21 fold enrichment (6-mer frequency, TF over GST control)"
same,binding signal,ETV5,"1.2 fold enrichment (6-mer frequency, TF over GST control)"
same,binding signal,HSF1,"1.05 fold enrichment (6-mer frequency, TF over GST control)"
same,binding signal,SPIC,"1.35 fold enrichment (6-mer frequency, TF over GST control)"
same,binding signal,ELF4,"1.2 fold enrichment (6-mer frequency, TF over GST control)"
same,binding signal,ELK4,"1.26 fold enrichment (6-mer frequency, TF over GST control)"
same,binding signal,ETV2,"1.12 fold enrichment (6-mer frequency, TF over GST control)"
same,binding signal,ELF3,"1.22 fold enrichment (6-mer frequency, TF over GST control)"
same,binding signal,CRX,"1.09 fold enrichment (6-mer frequency, TF over GST control)"
same,binding signal,ETV1,"1.2 fold enrichment (6-mer frequency, TF over GST control)"
